SSB-PriA inh: K. pneumoniae PriA-SSBct interaction inhibition. AlphaScreen SSBct-PriA binding, biotinylated peptide. inhibition, % at 33 µM. 430,000 tested, 0.6% active. AID 1272365; in the data active = inhibition mostly above about 37%, no sharp cut-off; inactive = mostly below about 20%;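 also: plate controls were negative control peptide for no effect and reference peptide for full effect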
PrPC surface inh: inhibitors of human cell surface prion protein PrPC | TR-FRET read-out | inhibition, % at 13.8 µM | 370,000 tested, 0.43% active | AID 720596; in the data active = inhibition above about 24%; also: 0% = median of the test wells and 100% = reference compound wells
PfHsp40 yeast: rescue of PfHsp40-mediated yeast toxicity. S. cerevisiae expressing PfHsp40, growth rescue, ATP luminescence. growth rescue, % at 12.5 µM. 340,000 tested, 0.68% active. AID 504582; in the data active = growth rescue above about 28%, passing the limit was not always enough;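 also: yeast W303a lacking pdr1 and pdr3 grown in galactose medium; growth measured after three days at 30 °C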
MazEF act: activators of E. coli MazEF toxin-antitoxin RNase; AID 504720; activation, % at 20 µM; 350,000 tested, 0.32% active; FAM/BHQ RNA-DNA oligo cleavage fluorescence, 5 h; in the data active = activation above about 50%
PrP UTR inh: suppresses PrP 5' UTR mRNA reporter expression; 340,000 tested, 0.35% active; cell-based PrP 5' UTR mRNA reporter, plate reader; inhibition, % (no concentration beside the values); in the data active = inhibition above about 52%; also: 0 = median of the neutral control wells
PrPC confirm: cell surface PrPC inhibition, TR-FRET confirmation | shares compounds with PrPC surface inh | cell surface PrPC level | inhibition, % at 13.8 µM | 1,500 tested, 65% active | AID 743200; in the data active = inhibition above about 25%
LD9 cytotox: counter-screen for PrPc inhibitors: cytotoxicity in LD9 cells. shares compounds with PrPC surface inh. luminescence viability. inhibition, % at 13.8 µM. 1,500 tested, 29% active. AID 743201; in the data active = inhibition above about 9.5%
* hit, by the source's call. Only some compounds are listed: those with a hit (about 1.8% of all), similar ones and a draw of the others.

How did CC(=O)c1sccc1NC(=O)c1ccccc1C(=O)O do in these assays?
SSB-PriA inh: -8.4; PrPC surface inh: 47.0*; PfHsp40 yeast: 0.3; MazEF act: 2.2; PrP UTR inh: -7.6; PrPC confirm: 109.0*; LD9 cytotox: -5.6

How did CNc1ccccc1C(=O)OC(C)C(=O)Nc1ccc(Cl)cn1 (centres undefined) do in these assays?
SSB-PriA inh: -88.5; PrPC surface inh: 24.9*; PfHsp40 yeast: 2.8; MazEF act: 1.3; PrP UTR inh: -5.7; PrPC confirm: 37.8*; LD9 cytotox: 0.0

How did CCCc1noc2c1/C(=N\O)CC(c1ccccc1)C2 (centres undefined) do in these assays?
PrPC surface inh: 24.4*; PfHsp40 yeast: -0.5; MazEF act: 0.2; PrP UTR inh: -13.8; PrPC confirm: 5.4; LD9 cytotox: 6.2

How did CCOc1ccccc1NC(=O)N1CCN(c2ccc3nncn3n2)CC1 do in these assays?
SSB-PriA inh: 3.0

How did Clc1cccc(CNc2ccn3nc(-c4ccc(OCc5ccccc5)cc4)cc3n2)c1 do in these assays?
PrPC surface inh: 37.1*; PrPC confirm: 31.6*; LD9 cytotox: -7.5

Results for COc1ccc(-n2nnnc2CNC(=O)C2CC(=O)N(c3ccc(F)cc3)C2)cc1 (centres undefined) ?
PrPC surface inh: 30.9*; MazEF act: -1.1; PrPC confirm: 3.5; LD9 cytotox: -2.6

How did Cc1ccccc1[N+](=O)[O-] do in these assays?
SSB-PriA inh: -1.5; PrPC surface inh: 2.7; PfHsp40 yeast: -0.1; MazEF act: -5.2; PrP UTR inh: -10.5

What do the screens show for `O=C(Nc1ccc(OC(F)F)cc1)Nc1cccc(C(F)(F)F)c1`?
SSB-PriA inh: -16.0; PrPC surface inh: 34.8*; PfHsp40 yeast: 0.2; MazEF act: 3.8; PrP UTR inh: -15.5; PrPC confirm: 23.0; LD9 cytotox: 21.6*

How did Cn1ccc(C(=O)Nc2nnc(-c3ccc(F)cc3)o2)n1 do in these assays?
SSB-PriA inh: 0.0

What do the screens show for `Cn1c(=O)c2c(ncn2CC(=O)OCC(=O)NC2CCCc3ccccc32)n(C)c1=O` (centres undefined)?
SSB-PriA inh: -7.2; PrPC surface inh: 1.2; PfHsp40 yeast: -0.8; MazEF act: 2.5; PrP UTR inh: -21.9

What do the screens show for `COc1cc(/C=C\C(=O)NCc2ccc3c(c2)cc(C)n3C)cc(OC)c1OC`?
SSB-PriA inh: 16.1; PrPC surface inh: 68.0*; PfHsp40 yeast: -0.3; MazEF act: -1.9; PrP UTR inh: -33.3; PrPC confirm: 7.8; LD9 cytotox: -5.9

How did CC1(Cc2ccc(OC(F)(F)F)cc2)C(=O)Nc2ccc(S(=O)(=O)NC3CCCCC3)cc21 (centres undefined) do in these assays?
PrPC surface inh: 35.6*; PrPC confirm: 30.4*; LD9 cytotox: 10.8*

What do the screens show for `COCCCNc1ccn2nc(-c3ccc(OCc4ccccc4)cc3)cc2n1`?
PrPC surface inh: 41.6*; PrPC confirm: 29.6*; LD9 cytotox: 1.9

How did O=C(NN=C(c1ccccc1)c1ccccn1)c1cccc([N+](=O)[O-])c1 do in these assays?
SSB-PriA inh: 21.7

What do the screens show for `COc1cc(NC(=O)COC(=O)CC(NC(C)=O)c2ccccc2)cc(OC)c1` (centres undefined)?
SSB-PriA inh: -5.5; PrPC surface inh: -7.5; PfHsp40 yeast: -0.2; MazEF act: 3.0; PrP UTR inh: -24.4

What do the screens show for `CCc1nnc(NC(=O)c2ccccc2Cl)s1`?
SSB-PriA inh: -4.0

From PubChem
